# Where “and” joins values, the source holds several entries; their conditions need not be identical. Equal entries are not always repeated. The source holds several records for some structures; these can differ, active in one and inactive in another. Calls of active or inactive are those of the source. How the calls were made is not given here.
# What was measured:
# [1] = kinase inhibitors against Plasmodium liver-stage infection, cell-based, known kinase inhibitor set, luminescence, hepatoma host viability (AID 624392); settings: Plasmodium liver stage in hepatoma cells, luciferase luminescence, concentration not given here; liver cell % of control: measured here: host liver cell viability; parasite % of control: stronger effect = lower value;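 further: infected cells incubated roughly two days before readout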
# [2] = modulators of glucocorticoid suppression of NF-kB, cell-based, luciferase, IL-1B stimulus, dexamethasone (AID 624486); settings: NF-kB luciferase reporter, IL-1B + dexamethasone, luminescence; percent of negative control (+Dex): actives lie on both sides, concentration not given here; z-score: measured here: IL-1B alone, no Dex;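 on percent of negative control (+Dex): 100% = mean signal of vehicle control wells on the plate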
# [3] = molecular target: Cellular tumor antigen p53 (Homo sapiens) (UniProt P04637); assay: kinase inhibitors altering GFP-p53 stability in HPV16-positive cells, imaging, known kinase inhibitor set, EGFP/DsRed ratio (AID 1053116); settings: stronger effect = higher value; EGFP object count: measured here: GFP-p53 positive objects count;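 further: cells exposed to compounds for 24 h at 37 °C before reading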
# Chain of Cellular tumor antigen p53 (Homo sapiens) (P04637 whole entry, looked up): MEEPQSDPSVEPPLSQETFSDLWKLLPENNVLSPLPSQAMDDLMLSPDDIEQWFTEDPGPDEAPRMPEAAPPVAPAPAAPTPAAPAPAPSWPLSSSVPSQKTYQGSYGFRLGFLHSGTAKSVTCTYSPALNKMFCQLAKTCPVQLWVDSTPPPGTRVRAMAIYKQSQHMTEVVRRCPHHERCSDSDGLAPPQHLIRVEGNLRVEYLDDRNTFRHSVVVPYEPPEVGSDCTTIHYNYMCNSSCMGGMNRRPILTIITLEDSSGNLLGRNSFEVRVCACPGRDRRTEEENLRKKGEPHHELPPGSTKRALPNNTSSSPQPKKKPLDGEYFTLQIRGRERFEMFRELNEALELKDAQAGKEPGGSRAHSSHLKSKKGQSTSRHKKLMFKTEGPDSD
# [4] = IRF3 reporter activation in THP-1 macrophages, cell-based, PMA-stimulated THP-1, luminescence (AID 1053176); settings: PMA-differentiated THP-1, IRF3 reporter luminescence; stronger effect = higher value
SMILES,liver cell % of control [1],parasite % of control [1],percent of negative control (+Dex) [2],z-score [2],EGFP object count [3],EGFP/DsRed ratio [3],fraction signal [4]
Nc1c(C(=O)c2cccc(C#CCN3CCOCC3)c2)cnn1-c1ccc(F)cc1,159%,75.7% (inactive),120% (inactive),1.29,2.5,0.12 (inactive),0.0055 (inactive)
CC(C)c1[nH]nc2c1N=C(c1ccccc1Cl)c1cc([N+](=O)[O-])ccc1N2,105%,61.2% (inactive),108% (inactive),0.05,50.5,1.11 (active),-0.0115 (inactive)
COc1cc[nH]c1C=C1C(=O)Nc2ccc(F)c(I)c21,98.3%,40.2% (inactive),98% (inactive),0.98,46,0.596 (inactive),0.0015 (inactive)
Cn1cc(C2=C(c3cn(CCSC(=N)N)c4ccccc34)C(=O)NC2=O)c2ccccc21,92.2%,26.4% (inactive),96.5% (inactive),0.445,2.5,0.00335 (inactive),-0.018 (inactive)
Nc1c(C(=O)c2cccc(CCC3(O)CCCC3)c2)cnn1-c1ccc(F)cc1,112%,81% (inactive),105% (inactive),-0.24,2.5,0.0989 (inactive),-0.0005 (inactive)
N#CCn1c(=O)c(Oc2ccc(F)cc2F)cc2cnc(NC3CCOCC3)nc21,96.2%,58.4% (inactive),97% (inactive),-0.11,2.5,0.064 (inactive),-0.007 (inactive)
CS(=O)(=O)CCc1cccc(C(=O)c2cnn(-c3ccc(F)cc3)c2N)c1,95.7%,45.3% (inactive),102% (inactive),1.1,1.5,0.152 (inactive),-0.0075 (inactive)
Cn1cc(C2=C(c3cn(C)c4cc(C(N)=O)ccc34)C(=O)NC2=O)c2ccccc21,96.9%,59.1% (inactive),95% (inactive),-0.22,56.5,0.829 (active),-0.0005 (inactive)
O=c1c(Oc2ccc(F)cc2F)cc2cnc(NC3CCOCC3)nc2n1C1CC1,113%,52.9% (inactive),92.5% (inactive),-0.435,4,0.269 (inactive),-0.0095 (inactive)
COc1cccc(C(=O)c2sc(Nc3ccc(N4CCN(C(C)C)CC4)cc3)nc2N)c1,86.7%,389% (inactive),112% (inactive),1.07,2.5,0.139 (inactive),-0.02 (inactive)
Cc1c(C2=C(c3cn(C)c4ccccc34)C(=O)NC2=O)c2ccccc2n1C,103%,53.6% (inactive),102% (inactive),-0.055,9,0.392 (inactive),0.0015 (inactive)
COc1ccc(C2=C(c3cn(C)c4ccccc34)C(=O)NC2=O)cc1,131%,39.3% (inactive),108% (inactive),-0.1,5.5,0.214 (inactive),-0.0115 (inactive)
CS(=O)(=O)CCCn1c(=O)c(Oc2ccc(F)cc2F)cc2cnc(NC3CCOCC3)nc21,98.7%,51.4% (inactive),101% (inactive),0.05,1,0.0135 (inactive),-0.009 (inactive)
Cn1cc(C2=C(c3cccc([N+](=O)[O-])c3)C(=O)NC2=O)c2ccccc21,86.9%,3.57% (inactive),106% (inactive),-2.63,14,0.255 (inactive),0.0015 (inactive)
Nc1c(C(=O)c2cccc(C(O)CO)c2)cnn1-c1ccc(F)cc1 (centres undefined),101%,60.5% (inactive),110% (inactive),1.48,4.5,0.197 (inactive),0.0035 (inactive)
O=C1NC(=NCc2c(Cl)cccc2Cl)SC1=Cc1ccc2ncccc2c1,106%,51.5% (inactive),101% (inactive),0.16,2.5,0.0754 (inactive),-0.009 (inactive)
Cn1cc(C2=C(c3cccc(OCC(O)CO)c3)C(=O)NC2=O)c2ccccc21 (centres undefined),160% and 129%,22.3% (inactive) and 22.7% (inactive),136% (active) and 100% (inactive),-1.71 and 0.045,7 and 9.5,0.14 (inactive) and 0.372 (inactive),0.0035 (inactive) and -0.0025 (inactive)
CN1CCN(CCc2cccc(C(=O)c3cnn(-c4ccc(F)cc4)c3N)c2)CC1,112%,51.1% (inactive),96.5% (inactive),1.1,5,0.187 (inactive),0.0015 (inactive)
CC(=O)Nc1ccc2c(C3=C(c4cn(C)c5ccccc45)C(=O)NC3=O)cn(C)c2c1,83.1%,16.4% (inactive),114% (inactive),-1.25,61.5,0.596 (active),-0.009 (inactive)

SMILES,liver cell % of control [1],parasite % of control [1],percent of negative control (+Dex) [2],z-score [2],EGFP object count [3],EGFP/DsRed ratio [3],fraction signal [4]
CN1CCN(c2ccc(Nc3nc(N)c(C(=O)c4ccc5c(c4)OCCO5)s3)cc2)CC1,108%,46.7% (inactive),138% (inactive),3.58,4.5,0.151 (inactive),-0.018 (inactive)
Nc1c(C(=O)c2cccc(-c3cccnc3)c2)cnn1-c1ccc(F)cc1,219%,7.92% (inactive),111% (inactive),0.475,3,0.0451 (inactive),-0.005 (inactive)
O=C1NC(=O)C(=Cc2ccc3ncccc3c2)S1,98%,60.7% (inactive),126% (active),3.21,5,0.206 (inactive),0.005 (inactive)
O=C1NC(=NC(CO)c2ccccc2)SC1=Cc1ccc2ncccc2c1 (centres undefined),113% and 90.5%,71.9% (inactive) and 55.3% (inactive),102% (inactive) and 96% (inactive),0.925 and 0.08,4 and 5.5,0.088 (inactive) and 0.122 (inactive),-0.005 (inactive) and 0.0055 (inactive)
COc1ccc(O)c(C(=O)c2ccc(C(=O)O[C@H]3CCCNC[C@@H]3NC(=O)c3ccncc3)cc2)c1F,113%,109% (inactive),62% (active),-1.53,15.5,0.253 (inactive),0.001 (inactive)
Cn1cc(C2=C(c3cn(C)c4ccc(Cl)cc34)C(=O)NC2=O)c2ccccc21,77%,33.5% (inactive),114% (inactive),-1.06,156,0.929 (active),-0.0075 (inactive)
COc1ccccc1CN=C1NC(=O)C(=Cc2ccc3ncccc3c2)S1,98.9%,28.1% (inactive),91.5% (inactive),-0.71,4.5,0.187 (inactive),-0.0025 (inactive)
Cn1cc(C2=C(c3cn(CCCCCSC(=N)N)c4ccccc34)C(=O)NC2=O)c2ccccc21,88.1%,29.3% (inactive),99.5% (inactive),1.02,24.5,0.037 (inactive),-0.007 (inactive)
CN(C)CC1CCn2c(c(C3=C(c4cn(C)c5ccccc45)C(=O)NC3=O)c3ccccc32)C1 (centres undefined),80.7% and 77.1%,27.7% (inactive) and 36.4% (inactive),97% (inactive) and 96.5% (inactive),-0.715 and -0.17,13.5 and 7.5,0.0249 (inactive) and 0.0159 (inactive),-0.0005 (inactive) and -0.0055 (inactive)
COc1cccc2c1c(C1=C(c3cn(C)c4ccccc34)C(=O)NC1=O)cn2C,85.8%,34.6% (inactive),103% (inactive),0.84,12.5,0.282 (inactive),-0.0155 (inactive)
Cn1c(=O)c(Cc2ccccc2F)cc2cnc(NC3CCOCC3)nc21,106%,64.6% (inactive),107% (inactive),0.55,2.5,0.0998 (inactive),0.0035 (inactive)
Cn1cc(C2=C(c3cccc(N)c3)C(=O)NC2=O)c2ccccc21,102%,14.9% (inactive),124% (active),-1.23,23.5,0.303 (inactive),-0.005 (inactive)
O=C1NC(=NCCc2ccc(F)cc2)SC1=Cc1ccc2ncccc2c1,127%,57.5% (inactive),99.5% (inactive),0.5,1.5,0.0132 (inactive),0.0035 (inactive)
CC(c1ccccc1)C(C(=O)Nc1ccc(I)cc1F)N1C(=O)NC(c2ccc(OCC(O)CO)cc2)C1=O (centres undefined),85.7%,72.5% (inactive),55% (active),-3.5,5,0.306 (inactive),0.0035 (inactive)
COc1ccc(CCN=C2NC(=O)C(=Cc3ccc4ncccc4c3)S2)cc1,99.3%,48.7% (inactive),100% (inactive),0.55,3,0.381 (inactive),0.001 (inactive)
Cn1cc(C2=C(c3cn(CCN)c4ccccc34)C(=O)NC2=O)c2ccccc21,89.8%,29.9% (inactive),99% (inactive),0.435,14.5,0.0574 (inactive),0.0015 (inactive)
O=C1NC(=Nc2ccccc2)SC1=Cc1ccc2ncccc2c1,124%,68.1% (inactive),98% (inactive),0.04,3,0.0469 (inactive),-0.003 (inactive)
CN=C1NC(=O)C(=Cc2ccc3ncccc3c2)S1,82.2%,65.3% (inactive),98.5% (inactive),-0.23,2,0.0435 (inactive),0.0015 (inactive)

# Reference: PubChem BioAssay
